Bioassay records as filed in PubChem.
Tb PFK inh: inhibitors of T. brucei phosphofructokinase. Potency, µM (highest dose often 57.5 µM), for inactives: top-dose activity, negative = inhibition, hits mostly inhibitors. 0.17% of 330,000 active. T. brucei PFK, ADP-Glo luminescence. AID 485367;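 also: 0% = uninhibited 1x PFK enzyme wells and -100% = no-enzyme wells; nearly all actives have a fitted effect of over 60% in size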
Target sequence (O15648 whole entry, looked up): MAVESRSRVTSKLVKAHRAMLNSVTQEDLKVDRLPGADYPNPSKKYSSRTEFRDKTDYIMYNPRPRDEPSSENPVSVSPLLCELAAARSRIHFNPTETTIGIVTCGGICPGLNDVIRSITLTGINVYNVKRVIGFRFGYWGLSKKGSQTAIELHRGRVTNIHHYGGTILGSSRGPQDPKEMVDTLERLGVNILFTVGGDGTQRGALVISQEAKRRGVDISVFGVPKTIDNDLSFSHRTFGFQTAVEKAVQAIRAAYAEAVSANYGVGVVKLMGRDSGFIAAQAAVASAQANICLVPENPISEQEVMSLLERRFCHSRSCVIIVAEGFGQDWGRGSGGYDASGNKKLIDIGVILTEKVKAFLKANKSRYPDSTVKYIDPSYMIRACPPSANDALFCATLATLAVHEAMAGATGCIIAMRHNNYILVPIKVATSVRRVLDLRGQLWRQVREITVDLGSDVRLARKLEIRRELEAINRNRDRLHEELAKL
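Luminescent ADP detection (ADP-Glo, two-step: ATP depletion then ADP-to-ATP conversion for luciferase) reported PFK activity after 45 min room-temperature reaction of 1.25 nM enzyme with 0.5 mM F6P and 0.1 mM ATP at pH 8.0.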
GLP1R cytotox: cytotoxicity counter-screen for GLP-1 receptor inverse agonists; HEK293 cAMP-luciferase reporter cells, luminescence, 24 h; Potency, µM (titrated, usually from 38.3 µM), for inactives: at the highest dose activity change, negative = inhibition, actives largely listed as inhibitors; 0.13% of 410,000 active;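 also: loss of luciferase light is scored as toxicity; % is scaled to controls: 0 for no effect and ±100 for the full control effect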
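A 23 nL compound transfer followed 12 hours of cell culture at 37 deg C; exposure then lasted 24 hr. Luciferase assay detection reagent was dispensed and plates read for luminescence after a 12 min room-temperature wait.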
GLP1R ag: GLP-1 receptor (human) agonism. P43220. 0.007% of 380,000 active. AID 624172. Potency, µM (top dose mostly 45.6 µM), inactives show at the highest dose activation, usual class: activators. HEK293 GLP-1R CRE-luciferase, luminescence, 4-6 h; cells express a hypersensitive GLP-1R form; also: % of control where 0% means no effect
Tb PGK inh: T. brucei PGK inhibition. 0.043% of 380,000 active. Potency, µM (titrated, usually from 57.5 µM), for inactives: at the highest dose activity change, negative = inhibition, most hits filed as inhibitors. PGK/GAPDH coupled, Kinase-Glo luminescence, 60 min. AID 602233; also: % is scaled to controls: 0 for no effect and ±100 for the full control effect; nearly all actives have a fitted effect of over 60% in size
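Recombinant glycosomal PGK reaction used 1,3-bisphosphoglycerate generated in-well by GAPDH (100nM final) in 100mM TEA pH 7.6, 5mM MgCl2, 0.01% Tween-20. After 60 minutes at room temperature, ATP was read by Kinase-Glo Plus luminescence end-point.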
GLP-1R inv ag: inverse agonists of human GLP-1 receptor. P43220. HEK293 GLP-1R CRE-luciferase, luminescence, 24 h; GLP-1R form is constitutively active. Potency, µM (top dose mostly 38.3 µM), without a hit: at the top dose activity change, negative = inhibition, usual class: inhibitors. 1.6% of 410,000 active. AID 624417; also: % is scaled to controls: 0 for no effect and ±100 for the full control effect; nearly all actives have a fitted effect of over 55% in size
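Stable HEK293 clone (constitutively active GLP-1R + cAMP-response luciferase); 200 cells/uL plated, 12 h pre-culture, compound 24 hr, 37 deg C/5% CO2; detection reagent 12 min RT; luminescence.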
Pin1 inh: blocks the human prolyl isomerase Pin1; Q13526; Pin1 FP peptide displacement, HiFluor488, 10 min; Potency, µM (doses to about 115 µM), for the others: top-dose activity, negative = inhibition, hits mostly inhibitors; 0.009% of 390,000 active; AID 504891; active = well fitted inhibition curve with a large enough effect in the polarisation, with a control signal flat, not every such curve was filed as active; inconclusive = small, poorly fitted or top-dose-only effect, or effect the other way, or a change in a side signal; inactive = no such curve, though single readings can be large or run the other way; the % refers to the polarisation; also: % is scaled to controls: 0 for no effect and ±100 for the full control effect
Target sequence (Q13526 whole entry, looked up): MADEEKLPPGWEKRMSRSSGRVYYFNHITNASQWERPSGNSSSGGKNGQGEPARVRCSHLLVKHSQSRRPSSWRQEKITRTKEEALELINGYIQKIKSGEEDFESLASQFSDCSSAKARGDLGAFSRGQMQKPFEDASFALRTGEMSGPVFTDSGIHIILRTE
The depositor's hits bear a star; i = inactive; ? = inconclusive; . = no result shown; [ ] = another dose, or the depositor's remark. Only some compounds are listed: those with a hit (about 1.8% of all), similar ones and a draw of the others. Unless noted, calls follow the shape of the dose curve; as a rule, active = well fitted curve in the direction sought with a large enough effect; inconclusive = small, poorly fitted or top-dose-only effect, or another doubt; inactive = no such curve, though single readings can be large; an effect the other way counts as inactive or inconclusive. Potency is read from the fitted curve at half-maximal effect.

SMILES	Tb PFK inh	GLP1R cytotox	GLP1R ag	Tb PGK inh	GLP-1R inv ag	Pin1 inh
COc1ccc(N2CCN(C(CNC(=O)C(=O)NCCC3=CCCCC3)c3ccco3)CC2)cc1 (stereo not given)	-0.2%	?	-0.6%	-0.7%	10µM*	-7.1%
Cc1ccc(O)c(CNc2nc3ccccc3n2C(C)C)c1	-0.8%	3.0%	-0.4%	-2.4%	?	-3.0%
COC(=O)C1=C(N)Oc2cc(N(C)C)ccc2C1c1ccccc1OC (stereo not given)	0.7%	7.5%	-2.8%	-8.5%	6.31µM*	8.5%
CC1Nc2ncnc(N3CCN(c4ccccc4)CC3)c2N(Cc2ccc(Cl)cc2)C1=O (stereo not given)	0.0%	-56.2%	-0.3%	1.3%	10µM*	16.5%
Cc1ccc2c(c1)C(=O)OC(C(=O)Nc1ccc(C(=O)O)cc1)C2 (stereo not given)	.	5.2%	10.8%	2.6%	-2.8%	?
COc1ccc(CN(Cc2ccccc2)C(=O)c2ccccc2O)cc1COc1ccc(NC(C)=O)cc1	.	.	.	.	.	17.2%
O=C1/C(=C/c2ccc(N3CCOCC3)o2)SC(=Nc2ccccc2)N1CCc1c[nH]c2ccccc12	?	?	-52.7%	-0.7%	1.12µM*	?
O=C(O)Cc1cccc(-c2cc(CCCCCCc3ccc(O[C@H]4O[C@H](CO)[C@@H](O)[C@H](O)[C@@H]4O)c(-c4cccc(CC(=O)O)c4)c3)ccc2O[C@H]2O[C@H](CO)[C@@H](O)[C@H](O)[C@@H]2O)c1	.	.	-0.4%	.	.	.
CCOCCCNC(=O)CN1C(=O)CCn2nc(-c3cccn3C)cc21	.	-1.6%	.	-8.1%	-1.5%	-5.5%
CCCCCCn1c(=O)n2n(c1=O)C[C@]1(OC(=O)NCC3CCCCC3)CN(S(=O)(=O)c3ccc(C)cc3)C[C@]1(O)C2	.	-20.5%	-3.3%	-7.7%	10µM*	.
CCCN(CC(=O)Nc1ccccc1OC)C(=O)c1cc(-c2ccccc2)nn1-c1ccccc1	-1.6%	3.9%	7.7%	-8.4%	10µM*	26.5%
COc1cccc(NC(=O)CN(C)C(=O)Cc2cccc3ccccc23)c1	1.1%	-14.9%	-6.1%	-2.6%	?	-0.3%
CC1(Cc2ccccc2OC(F)(F)F)C(=O)Nc2cc(-c3ccccc3Cl)ccc21 (stereo not given)	.	?	5.3%	.	5.62µM*	.
O=C(NCCO)Nc1ccc2nc(-c3ccco3)c(-c3ccco3)nc2c1	1.9µM*	.	.	.	.	.
COc1ccccc1-c1cc(C(F)(F)F)nc(S(=O)(=O)CCCC(=O)Nc2cccnc2Cl)n1	-13.7%	8.91µM*	-2.8%	8.3%	?	3.2%
Cc1ccc(-c2noc(C3CC(=O)N(c4ccc5c(c4)OCCO5)C3)n2)cc1 (stereo not given)	.	-1.4%	.	i	16.3%	5.6%
COc1ccc(/C=N/NC(=O)c2ccc3ccccc3c2)cc1OS(=O)(=O)c1ccc(NC(C)=O)cc1	4.4%	2.24µM*	-1.5%	4.3%[11.5 µM]	-0.6%	20.6%
CC(C)CNC(=O)COC(=O)c1c2c(nc3ccccc13)/C(=C/c1cccs1)CC2	0.1%	-8.5%[1.53 µM]	-1.5%	-1.1%	?	?
CCOc1ccc(NC(=O)C2C3CCC4C(CCC32)C4(Cl)Cl)cc1 (stereo not given)	-7.3%	-23.2%	-3.9%	.	7.08µM*	4.8%
CC(C)(C)c1ccc(/C=N/NC(=S)NCc2ccccc2)cc1	-1.2%	?	5.8%	1.5%	?	7.1%
COc1cccc(CNC(=O)CCc2c(C)c3cc4c(C)coc4c(C)c3oc2=O)c1	.	15.3%	.	0.0%	7.9%	55.4%
CC(=O)Oc1ccc(C(=O)Nc2cccc(C(=O)c3ccc(C)c(C)c3)c2)cc1	2.0%	?	2.3%	-6.3%	12.6µM*	6.9%
O=C(NC(=S)N1CCCCCC1)c1ccccc1Cl	-9.1%	5.01µM*	-0.1%	-4.2%	?	0.4%
CC(C)CCC(O)(CCC(C)C)C(=O)NNc1ccccc1	8.0%	-5.1%	-2.9%	-0.2%	?	-1.3%
N/C(=N\OCc1ccc([N+](=O)[O-])cc1)c1ccccn1	-16.4%	-2.6%	-3.2%	?	1.26µM*	-4.4%
SMILES	Tb PFK inh	GLP1R cytotox	GLP1R ag	Tb PGK inh	GLP-1R inv ag	Pin1 inh
N#CC1=C(N)NC(SCc2ccc(Cl)cc2)=C(C#N)C12CCCCC2	0.9%	?	-18.4%	5.5%	?	-0.1%
CCOC(=O)c1c(S(=O)(=O)N2CCC(C(=O)Nc3ccc(C)c(Cl)c3)CC2)c(C)n(C)c1C	.	-8.9%	.	i	-3.8%	-1.4%
FC(F)(F)COc1nc(N2CCOCC2)nc(N(c2ccccc2)c2ccccc2)n1	-3.6%	8.1%	-0.4%	-3.5%	?	?
C=CCN1C(=O)NC(c2ccc(OC)cc2)(C(F)(F)F)S/C1=C(\C#N)c1nnc(N2CCOCC2)n1-c1ccccc1 (stereo not given)	-4.5%	10µM*	1.9%	5.9%	?	6.7%
Cc1occc1-c1nnc(SCC(=O)NC2CCCC2)n1C	1.5%	-1.2%	1.3%	i	16.2%	-1.3%
COCCOC(=O)c1c(C)oc2c1cc(NS(=O)(=O)c1ccc(Cl)c(C)c1)c1ccccc12	.	19.3%	.	-0.8%	4.5%	7.5%
S=C(NCc1ccccc1)Nc1cccc(Cl)c1	0.2%	10µM*	-1.2%	-5.1%	?	?
CC1=C(c2ccc(C(C)C)cc2)S(=O)(=O)NC1=NCCCN1CCN(c2ccccc2F)CC1	.	0.6%	.	-9.1%	?	-1.0%
COc1ccccc1NC(=O)N(Cc1ccco1)Cc1cc2cccc(C)c2[nH]c1=O	-0.2%	-14.4%	0.7%	-6.7%	11.2µM*	31.9%
O=C(COC(=O)c1ccccc1NCCO)NCCc1ccccc1	-3.4%	-9.3%	15.1%	-0.5%	8.0%	-3.6%
COc1ccc(CNC(=O)c2ccc(Cl)c(S(=O)(=O)N3CCCCCC3)c2)cc1	.	0.0%	6.1%	-11.1%	10µM*	.
Cc1cc2c(s1)c1cnn(Cc3c(Cl)cccc3Cl)c(=O)c1n2C	.	.	.	.	.	-1.8%
Cc1ccc(NS(=O)(=O)c2cc3c(cc2-c2ccsc2)NC(=O)CO3)cc1C	.	.	.	.	.	-5.6%
CCOC(=O)c1nn(-c2ccccc2)c(-c2ccccc2)c1C(=O)c1ccccc1	0.4%	-19.6%	-0.7%	-6.8%	2.82µM*	1.5%
CN(C)CC(=O)Nc1ccc(Oc2ccc(Cl)cc2)cc1	6.4%	9.4%	15.3%	-12.3%	5.01µM*	-2.8%
NC(=O)CC(NC(=O)c1ccc(Br)cc1)c1ccc(N2CCCCCC2)c([N+](=O)[O-])c1 (stereo not given)	-1.9%	-27.3%	16.9%	-4.8%	11.2µM*	-1.4%
CCOC(=O)N1CCN(C(=O)c2ccc3c(=O)n4c(nc3c2)CCCCC4)CC1	4.8%	2.0%	-7.7%	0.2%	1.1%	-6.5%
CCOc1ccc(CNC(c2ccccc2)c2ccccc2)cc1	1.0%	3.3%	10.1%	-5.3%	7.08µM*	-2.9%
